Structures are written as SMILES. Records with an inconclusive call do not appear. The source made the active and inactive calls. How the source made its calls: active means hit-call score of the fitted dose curve at least 0.9, where 1 is the maximum; inconclusive means response in the unintended direction; inactive means score below 0.9.

Sequence of human Serotonin Receptor 5-HT1A, HTR1A (gene 3350) (P08908 whole entry, looked up): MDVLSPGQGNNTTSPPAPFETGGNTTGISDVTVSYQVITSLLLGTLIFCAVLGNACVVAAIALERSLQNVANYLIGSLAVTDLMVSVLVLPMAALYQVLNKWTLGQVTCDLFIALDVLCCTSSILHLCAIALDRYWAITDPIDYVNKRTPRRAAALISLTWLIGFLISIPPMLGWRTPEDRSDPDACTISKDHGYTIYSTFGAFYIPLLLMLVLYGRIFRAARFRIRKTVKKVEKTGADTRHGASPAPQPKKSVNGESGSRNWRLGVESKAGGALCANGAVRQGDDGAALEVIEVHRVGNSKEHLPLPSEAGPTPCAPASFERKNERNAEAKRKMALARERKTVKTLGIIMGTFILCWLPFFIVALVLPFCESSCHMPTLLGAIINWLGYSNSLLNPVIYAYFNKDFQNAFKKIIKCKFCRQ

The target of this assay is human Serotonin Receptor 5-HT1A, HTR1A (gene 3350) (UniProt P08908). As to the kind of experiment: ERF_FR_GPCR_hHTR1A: Eurofins (ERF) G Protein-Coupled Receptor (GPCR) Radioligand Binding LeadHunter Assay for human Serotonin Receptor 5-HT1A Agonism, conducted at France lab site. How it is done:
ERF_FR_GPCR_hHTR1A is a biochemical, single-readout assay that uses extracted gene-proteins in a cell-free assay. Measurements were taken 1 hour after chemical dosing in a 96-well plate. See 5-HT1A Human Serotonin GPCR Binding (Agonist Radioligand) Assay, Cerep.ERF_FR_GPCR_hHTR1A is an assay component calculated from the ERF_FR_GPCR_hHTR1A assay. It is designed to measure radioligand binding using a type of binding reporter as detected by scintillation counting with radiometry technology.Data from the assay component ERF_FR_GPCR_hHTR1A was analyzed at the assay endpoint, ERF_FR_GPCR_hHTR1A, in the positive analysis fitting direction relative to DMSO as the negative control and baseline of activity. Using a type of binding reporter, gain-of-signal activity can be used to understand changes in binding as they relate to gene HTR1A. To generalize the intended target to other relatable targets, this assay endpoint is annotated to the gpcr intended target family, where the subfamily is serotonin.
Human cells are incubated for 60 minutes at room temprature with [3H]8-OH-DPAT ligand (0.5 nM) and 8-OH-DPAT as control inhibitor. Test Sample Requirements: Minimum for 1) Screen: 60 ul of 10 mM stock -OR- 1 mg (pre-weighed) for 10 uM final testing. 2) Dose Response: 90 ul of 10 mM stock -OR- 1 mg (pre-weighed) for a top concentration at 10 uM.
For orientation: AC50 means the concentration giving half of the maximal activity seen. Regarding `COc1cc(/C=C/C(=O)CC(=O)/C=C/c2ccc(O)c(OC)c2)ccc1O`, the AC50 is 2.01 µM (active). For `O=C(/C=C/c1ccc(O)cc1)CC(=O)/C=C/c1ccc(O)cc1`, the result was inactive. In the case of `CCCCC[C@H](O)CC(=O)CCc1ccc(O)c(OC)c1`, the compound was called inactive.
